From PubChem
DT40 TDP1 no CPT: qHTS for Inhibitors of human tyrosyl-DNA phosphodiesterase 1 (TDP1): qHTS in cells in absence of CPT; DT40 Tdp1-/- hTDP1 cells, no CPT, ATP luminescence, 48 h; Potency, µM (highest dose often 46.2 µM), without a hit: at the top dose activity change, negative = growth inhibition, usual class: inhibitors; 420,000 tested, 15% active; AID 686978, 2013; further: on the % scale 0 is the no-effect control and ±100 the full control effect; nearly all actives have a fitted effect of over 55% in size
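Stably hTDP1-transfected Tdp1-null chicken DT40 cells were treated with library compounds minus camptothecin and grown for at least 48 hr at 37 °C, after which cellular ATP was quantified by luminescence.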
TGFb inhibitor: blocks TGF-b signaling. HepG2 CAGA-GFP TGF-b/SMAD3 reporter, GFP fluorescence, 18 h; TGF-beta stimulated, 500 pg/mL final. Potency, µM (highest dose often 46.1 µM), inactives show at the highest dose activity, negative = inhibition, hits mostly inhibitors. 410,000 tested, 1.2% active. AID 588855; further: on the % scale 0 is the no-effect control and ±100 the full control effect; nearly all actives have a fitted effect of over 65% in size
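Read-out: total well GFP (ex488/em500-530) summed from mean per-cell fluorescence. Cells: HEPG2 CAGA-GFP, 1% FBS DMEM, 18 h at 37 degrees C with 500 pg/mL final TGF-beta. Unstimulated wells served as the full-inhibition control; stimulated DMSO wells = 0%.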
TDP1 cell CPT: DT40-hTDP1 cell growth loss with CPT | Potency, µM (titrated, usually from 46.2 µM), for inactives: top-dose activity change, negative = growth inhibition, usual class: inhibitors | 420,000 tested, 12% active | chicken DT40 Tdp1-/-;hTDP1 cells + 20 nM CPT, ATP luminescence, 48 h; further: on the % scale 0 is the no-effect control and ±100 the full control effect; nearly all actives have a fitted effect of over 55% in size
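Chicken DT40 Tdp1-/- cells complemented with human TDP1, 400 cells/well, exposed to compounds plus 20 nM camptothecin for at least 48 h at 37 C; viability read as ATP content by CellTiter-Glo luminescence.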
HT1080 IDH1KD tx: kills HT-1080 cells with IDH1 knockdown | HT-1080 IDH1 knockdown viability, ATP luminescence, 48 h | Potency, µM (titrated, usually from 46.1 µM), for the others: at the highest dose activity, negative = toxicity, actives largely listed as cytotoxic | 360,000 tested, 2% active | AID 686971;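 further: 0% = DMSO wells and -100% = cell-free medium wells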
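In this qHTS, HT-1080 cells depleted of IDH1 are exposed for 48 h at 37 °C to compound titrations. Toxicity is scored from CellTiter-Glo luminescence, with DMSO as full viability and medium alone as none.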
HepG2 tox: kills HepG2 cells in TGF-b inhibitor counter-screen | HepG2 CAGA-GFP viability, ATP luminescence, 18 h | Potency, µM (series often up to 46.1 µM), for the others: top-dose activity change, negative = cytotoxicity, actives largely listed as cytotoxic | 410,000 tested, 0.76% active | AID 588856
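HepG2 CAGA-GFP cells (1000/well, DMEM with 1% FBS) received compound, then TGF-beta at 500 pg/mL final, and were incubated 18 hours at 37 degrees C. Viability was read by CellTiter-Glo luminescence. Media-only wells were set as complete cell-killing and DMSO as no toxicity.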
HT1080NT lethal: kills 2HG-producing HT-1080-NT fibrosarcoma cells; 360,000 tested, 1.6% active; HT-1080-NT fibrosarcoma viability, CellTiter-Glo ATP luminescence, 48 h; Potency, µM (highest dose often 46.1 µM), without a hit: at the highest dose activity, negative = less viability, most hits filed as cytotoxic;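 further: NT is the 2HG producing partner of a matched IDH1 knockdown line; 0% = DMSO-treated cells and -100% = media-only wells without cells; nearly all actives have a fitted effect of over 55% in size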
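750 cells/well, RPMI + 5% FBS; 2 h settle, compound pin-transfer, 48 h at 37 degrees C. CellTiter-Glo 10 min RT, luminescence. Normalized to DMSO and media-only wells.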
* hit, by the source's call; ? = inconclusive; · = no result shown; [ ] = another dose, or the depositor's remark. An excerpt weighted towards active compounds, which were near 17% of everything screened. The call rests on the fitted dose curve; in most records, active means well fitted curve in the direction sought with a large enough effect; inconclusive means small, poorly fitted or top-dose-only effect, or another doubt; inactive means no such curve, though single readings can be large; an effect the other way counts as inactive or inconclusive. Potency means the concentration at half of the fitted maximal effect.

SMILES	DT40 TDP1 no CPT	TGFb inhibitor	TDP1 cell CPT	HT1080 IDH1KD tx	HepG2 tox	HT1080NT lethal
CC1CS(=O)(=O)CCN1/N=C/c1ccc([N+](=O)[O-])o1 (stereo unspecified)	?	·	-8.8%[21.1 µM]	·	·	·
COc1cc(OC)c(OC)cc1CN1CCN(Cc2ccc(SC)cc2)CC1	13µM*	?	?	-3.9%	-37.0%	-5.1%
CCOC(=O)c1cocc1C(=O)O	1.9%	?	-19.2%	-6.4%	1.58µM*	-0.2%
COC(=O)CNC(=O)c1nn(-c2cccc(OC)c2)c(=O)c2ccccc12	-20.7%	0.4%	-12.1%	3.1%	2.0%	5.9%
CCSc1nnc(NC(=O)c2csc3c2CCC(C)C3)s1 (stereo unspecified)	?	3.3%	18.4µM*	3.6%	1.9%	8.1%
Cc1ccc(N2CCN(/N=C/c3sccc3C)CC2)cc1	-29.2%	-11.8%	-18.1%	6.8%	-6.3%	4.2%
COc1ccc(C(=O)CNc2ccccc2CO)cc1	-2.6%	10.0%	14.4%	-11.5%	-3.8%	-4.1%
Cc1cc(C)c(Cn2c3ccccc3c3cnn(CC(=O)NCCC4=CCCCC4)c(=O)c32)c(C)c1	16.4µM*	-4.5%	20.6µM*	·	0.3%	·
COc1cc(Cl)c(C)cc1NC(c1ccccc1)c1nnc(-c2ccccc2Cl)o1 (stereo unspecified)	?	17.8µM*	?	·	-35.4%	·
Cc1ccccc1OCC(=O)Nc1ccccc1N1CCCCC1	20.6µM*	-9.7%	?	?	-15.9%	-25.5%
Cc1ccc(SC[C@H](c2ccccc2)N2CCN(CCc3ccccc3)CCC2=O)cc1	20.6µM*	?	?	-3.9%	-18.6%	0.0%
Cn1cc(S(=O)(=O)N2CCCC2)cc1C(=O)N1CCN(c2cccc(Cl)c2)CC1	?	?	?	-26.5%	-22.9%	?
C[C@H](CO)N1C[C@H](C)[C@@H](CN(C)S(=O)(=O)c2ccccc2)Oc2c(NC(=O)C3CC3)cccc2C1=O	0.3%	0.7%	-0.7%	3.2%	5.3%	1.7%
NS(=O)(=O)c1cccnc1Nc1cccc(C(F)(F)F)c1	-28.2%	?	-21.0%	-21.1%	-7.7%	0.4%
CC1CCCN(S(=O)(=O)c2cccc(C(=O)NCC3CCCO3)c2)C1 (stereo unspecified)	-8.4%	-15.7%	-12.9%	-2.0%	-5.2%	-0.8%
Cn1nc(C(C)(C)C)cc1C(=O)N1CCCCC1c1cc(C(=O)NCc2cccnc2)no1 (stereo unspecified)	20.6µM*	6.6%	23.1µM*	8.2%	-2.8%	5.9%
COc1ccc(OCc2nc3ccccc3n2C(C)c2ccccc2)cc1 (stereo unspecified)	?	?	?	·	-49.4%	·
COCCNC(=O)C1(C)CCN(Cc2ccc3ccccc3c2Br)C1 (stereo unspecified)	10.3µM*	-7.0%	29.1µM*	17.3%	-26.8%	-3.1%
Nc1nonc1-n1nnc(C(=O)N/N=C/c2cccnc2)c1-c1ccccc1	14.2%	11.7%	-1.5%	6.6%	-3.4%	22.3%
Cc1cc(C(F)F)n2nc(C(=O)Nc3c(C)cccc3C)nc2n1	8.3%	15.2%	-11.1%	·	3.1%	·
Cc1ccccc1CN1N=C(/C=C/c2ccccc2)CCC1=O	23.1µM*	5.3%	-9.0%	-0.4%	-28.1%	-0.1%
Cn1nnnc1Sc1ccc([N+](=O)[O-])cc1Cl	-9.0%	8.5%	4.4%	-22.2%	-3.1%	1.7%
COc1ccccc1-c1cc(C(=O)NN)[nH]n1	?	25.2%	?	13µM*	7.1%	20.6µM*
Cc1cc(C)c(S(=O)(=O)N2CCN(C(=O)CCn3nc(C)c(C)c3C)CC2)c(C)c1	14.6µM*	10.3%	-61.8%	-8.7%	23.6%	-13.8%
CC(=O)Nc1ccc(NC(=O)C(NC(=O)C2CCC(C)CC2)C(C)C)cc1 (stereo unspecified)	-15.6%	1.5%	-11.1%	·	-8.1%	·
SMILES	DT40 TDP1 no CPT	TGFb inhibitor	TDP1 cell CPT	HT1080 IDH1KD tx	HepG2 tox	HT1080NT lethal
Cc1ccc(/C=C2/NC(=O)N(Cc3ccccc3)C2=O)o1	23.1µM*	?	16.4µM*	-4.5%	-46.6%	-1.3%
COc1cc(OC)cc(C(=O)Nc2ccccc2-c2nnn(CC(N)=O)n2)c1	-8.6%	1.7%	2.6%	?	21.1%	19.4%
Cc1cc(C)n2c(Nc3ccc4c(c3)OCCO4)c(CC(C)C)nc2n1	11.6µM*	·	20.6µM*	11.6%	·	10.4%
C=CCNC(=O)NC(=O)CN1C(=O)NC(c2ccccc2)(c2ccccc2)C1=O	?	-13.1%	?	-6.1%	1.2%	-2.2%
O=C(Oc1ccccc1)c1cc(O)c(O)c(O)c1	23.1µM*	7.7%	20.6µM*	?	-24.2%	?
O=[N+]([O-])c1ccc(-c2cc3ccccc3[nH]2)cc1	?	-3.6%	?	·	-16.1%	·
CCCc1nc(SCC(=O)N2CCCC2)c2ccccc2n1	?	-2.7%	-7.5%	0.1%	-6.1%	-1.5%
CCn1c2ccccc2c2cc(NC(=O)N3CCCCC3)ccc21	23.1µM*	11.3%	18.4µM*	?	-25.3%	-18.7%
CCCCC[C@@H]1C=C(C(=O)O)[C@H](c2ccc(F)cc2)N1S(=O)(=O)c1ccc(C)cc1	5.9%	?	-3.4%	-2.5%	-30.0%	4.9%
Cn1nnnc1Sc1ncnc2scc(-c3cccc(Br)c3)c12	·	?	·	·	-52.3%	·
CC1(CCc2ccccc2)NC(=O)NC1=O (stereo unspecified)	6.2%	-4.6%	0.3%	4.5%	10.3%	0.0%
COc1ccc(CN(CC2CCC(C(=O)O)CC2)C(=S)Nc2ccc(C)c(Cl)c2)cc1 (stereo unspecified)	-5.0%	?	8.1%	-1.8%	5.5%	8.0%
O=C(Cc1ccc(-n2cccc2)cc1)NCc1ccccc1Cl	5.8µM*	-31.6%	5.8µM*	8.2µM*	-8.9%	8.2µM*
COc1cccc(CNC(=O)CSc2nc(=O)[nH]c3c2CCC3)c1	-9.8%	8.0%	10.8%	·	5.4%	·
CCCCCCCCN1C(=O)[C@H](CC(=O)N2CCN(C(=O)C3CC3)CC2)C[C@@]2(C(=O)OC)CC(C)(C)CC=C12	14.6µM*	·	14.6µM*	?	·	?
Cc1c(O)nc(SCC(=O)Nc2ccc3c4c(cccc24)CC3)n(-c2ccc(F)cc2)c1=O	1.1%	?	1.3%	-11.2%	-26.4%	11.3%
